Test results published in PubChem BioAssay AID686971 (National Center for Advancing Translational Sciences (NCATS), 2013).
Out of some 360,000 compounds screened, about 7,500 (2.1%) were called active. About 8% were inconclusive and are not listed. For the sample, actives were picked, then their nearest neighbours and some compounds at random. Unmarked numbers belong to inactive results. Calls come from the whole dose curve; as a rule, active = well fitted cell-killing curve with a large enough effect; inconclusive = small, poorly fitted or top-dose-only effect, or effect the other way, or another doubt; inactive = no such curve, though single readings can be large or run the other way.

Assay: qHTS for induction of synthetic lethality in tumor cells producing 2HG: qHTS for the HT-1080-IDH1KD cell line;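 for activity, negative = toxicity: 0% = DMSO wells and -100% = cell-free medium wells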
Settings: HT-1080 IDH1 knockdown viability, ATP luminescence, 48 h; series mostly up to 46.1 µM; activity, negative = toxicity: at the top concentration
In short: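 % activity derives from luminescence (CellTiter-Glo), normalised to DMSO and no-cell wells. HT-1080-IDH1KD cells, 750/well, had 48 h compound exposure at 37 °C.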
Potency is the fitted concentration of half-maximal effect.

Row | SMILES | activity, negative = toxicity [%] | Potency
1 | Nc1nc2ncccn2c1-c1ccccc1 | 23.7 | 
2 | COCCSc1nnc(NC(=O)CCS(=O)(=O)Cc2ccccc2)s1 | -2.55 | 
3 | CC(=O)c1nn(-c2ccccc2)c(=Nc2ccccc2)cc1C | 2.41 | 
4 | CC1(C2CC2)NC(=O)N(CC(=O)N2CCN(c3ccccc3F)CC2)C1=O (stereo unspecified) | -2.54 | 
5 | Nc1nc2cc(Cl)ccc2n1N | 8.14 | 
6 | Cc1ccccc1S(=O)(=O)NC(=O)C1(C)CCN1C(=O)Cc1ccc(Cl)cc1Cl (stereo unspecified) | 26.8 | 
7 | C=CCOc1ccccc1/C=N/NC(=O)Cc1ccccc1 | 5.83 | 
8 | CCCNC(=O)C1CC(=O)N(c2ccc(OCc3ccccc3)cc2)C1 (stereo unspecified) | -6.41 | 
9 | CSc1nc2ccc(NC(=O)c3c(F)cccc3F)cc2s1 | -17.3 | 
10 | c1ccc(Cn2nnc3c(N4CCCCC4)ncnc32)cc1 | -5.29 | 
11 | Cc1ccnc(SC2CC(=O)N(c3ccccc3)C2=O)n1 (stereo unspecified) | -0.931 | 
12 | COC(=O)Cc1ccc(OCC(=O)Nc2ccc(OC(F)(F)F)cc2)cc1 | 4.71 | 
13 | CC1(Cc2ccccc2C#N)C(=O)Nc2ccc(-c3ccc4[nH]ccc4c3)cc21 (stereo unspecified) |  | 1.64 µM (active)
14 | O=C(Nc1ccc(Cl)cn1)c1ccccc1-c1ccccc1 | 5.73 | 
15 | COc1ccc(C(CNC(=O)c2ccc(OCc3cscn3)cc2)N2CCCC2)cc1 (stereo unspecified) | -1.11 | 
16 | CCOc1ccccc1CNS(=O)(=O)c1cc(-c2cc(C)no2)ccc1C | -19.8 | 
17 | O=C(CCl)Nc1cccc(CP(=O)(c2ccccc2)c2ccccc2)c1 |  | 5.17 µM (active)
18 | O=C1CC(c2ccccc2)=NN1c1ccc([N+](=O)[O-])cc1 |  | 20.6 µM (active)
19 | Cc1ccc(C)c(NC(=O)CCC(=O)NNC(=O)c2cccs2)c1 | 18.3 | 
20 | CC1(C)OC(=O)C2=C(C[C@@H](C3CC3)O[C@H]2c2ccc(Cl)cc2)O1 | 6.54 | 
21 | N#CC1(Nc2ccc3c4c(cccc24)CC3)CCCCC1 | -19.4 | 
22 | CC(C)NC(=O)C1(C)CCCCCN1C(=O)c1ccc(-c2ccccc2)cc1 (stereo unspecified) | 11.9 | 

Row | SMILES | activity, negative = toxicity [%] | Potency
23 | CCOC(=O)C1CCCN(C(=O)c2ccc(N(C)C)cc2)CC1 (stereo unspecified) | 18.3 | 
24 | Cn1ncc([N+](=O)[O-])c1C(=O)Nc1cc(Cl)ccc1Cl | -2.97 | 
25 | O=C1/C(=C\c2ccc([N+](=O)[O-])cc2)CS(=O)(=O)C/C1=C/c1ccc([N+](=O)[O-])cc1 |  | 3.66 µM (active)
26 | O=S(=O)(Nc1ccc(O)c2ccccc12)c1ccc(OC(F)(F)F)cc1 |  | 20.6 µM (active)
27 | CCN(CC)C(=O)C1CCCN(Cc2cccc(Cl)c2)C1 (stereo unspecified) | 12.2 | 
28 | CCCCn1nnnc1C(c1cc2ccccc2o1)N(C)Cc1ccc(Cl)c(Cl)c1 (stereo unspecified) | -11.5 | 
29 | C[C@@H]1CN([C@@H](C)CO)C(=O)c2c(c3ccccc3n2C)-c2ccccc2CO[C@H]1CN(C)C(=O)C1CC1 | 4.26 | 
30 | O=c1[nH]c(CCl)nc2cc(-c3ccc(Cl)cc3)sc12 |  | 11.6 µM (active)
31 | CCOC(=O)C1=CC[C@@H](c2ccccc2)N(S(=O)(=O)c2ccc(C)cc2)[C@H]1c1ccc(CC)cc1 | -7.6 | 
32 | CCOC(=O)N1CCN(C(=O)c2ccccc2N(Cc2ccccc2)S(=O)(=O)c2ccc(OC)cc2)CC1 |  | 3.26 µM (active)
33 | Cc1ccccc1C1=N/C(=C/c2cccnc2)C(=O)O1 | 13.6 | 
34 | CCCc1nc2ccccc2c(=O)n1NC(=O)c1c(O)c2ccccc2[nH]c1=O |  | 11.2 µM (active)
35 | Cc1ccc(C)c(OCC(=O)NNC(=O)C2CCC2)c1 | 7.65 | 
36 | O=C1c2cccnc2C(=O)N1Cc1cccs1 | 16 | 
37 | CSc1ncnc2c1ncn2CCCNCc1cccs1 | -0.667 | 
38 | Cc1ccc(-c2nn(-c3ccccc3)cc2C(=O)NCCCN2CCCC2=O)cc1 | 1.8 | 
39 | CC(=O)Nc1cc(-c2ccc(N3CCN(C)CC3)cc2)cn2c(-c3ccc(F)cc3)cnc12 |  | 23.1 µM (active)
40 | Brc1ccc(-c2noc(-c3ccccc3)n2)o1 | -0.934 | 
41 | COc1cc(C(=O)OCCCN2CCOCC2)cc(OC)c1OC | 6.61 | 
42 | Cc1cccc2nc(CSc3nc4[nH]ncc4c(=O)n3-c3cccc(Cl)c3)cc(=O)n12 | 2.66 | 
43 | COc1ccc(C(C)(NC(C)=O)c2nc(-c3ccc(S(C)(=O)=O)cc3)cs2)cc1 (stereo unspecified) | 8.14 | 
44 | CCN(CC)c1ccc(NC(=O)c2ccc(Cl)nc2)cc1 |  | 7.31 µM (active)

Row | SMILES | activity, negative = toxicity [%] | Potency
45 | Cc1ccc(CCNC(=O)CN2C(=O)CSc3ccc(S(=O)(=O)N4CCOCC4)cc32)cc1 | 0.335 | 
46 | CC(C)CCOc1ccc(C(=O)Nc2cc(S(=O)(=O)N3CCOCC3)ccc2N2CCOCC2)cc1 | -1.56 | 
47 | CCCn1c(N)c(C(=O)CSc2nnc(Cc3cccs3)n2C2CC2)c(=O)[nH]c1=O | 8.77 | 
48 | CNC(=O)c1ccc(CN(C)C(=O)c2cc(C3CC3)nc3c2cnn3C(C)C)cc1 | -15.6 | 
49 | CC(C)C[C@@H]1Cc2[nH][nH]c(=O)c2[C@H](CCc2ccccc2)O1 | -20 | 
50 | COc1ccc(CNc2ncnc3ccccc23)cc1 | -4.12 | 
51 | CCc1ccccc1NC(=O)[C@@H]1CCC(=O)N1C1OC(=O)c2c1ccc(OC)c2OC (stereo partly specified) | -3.7 | 
52 | Fc1cccc(Cc2c(-c3ccc(Cl)cc3)nc3ccc(Cl)cn23)c1 | -10.1 | 
53 | Cc1ccccc1S(=O)(=O)NC(=O)C1(C)CCN1C(=O)C1(c2ccc(Cl)cc2)CC1 (stereo unspecified) | 28 | 
54 | COc1cccc(C(O)c2nc(-c3ccc(C)c(C)c3)cs2)c1 (stereo unspecified) | -24.1 | 
55 | C=CCN(CC=C)S(=O)(=O)c1ccc(C(=O)Nc2nc3c(s2)CCc2ccccc2-3)cc1 |  | 14.6 µM (active)
56 | Oc1cc2c(cc1O)CN(C(=S)NCCc1ccc(Cl)cc1)CCC2 |  | 39.8 µM (active)
57 | O=C(/C=C/c1ccc([N+](=O)[O-])o1)NNC(=O)c1ccc(F)cc1 |  | 2.59 µM (active)
58 | CCCCN(C(C)=O)c1ccc2c(c1)C1CC2CCN1Cc1ccccc1 (stereo unspecified) | 6.78 | 
59 | COc1cccc(-c2nc3nc(C)cc(C)n3c2NC2CCCCC2)c1 | 7.4 | 
60 | CSc1ccc(CNC(=O)C2(C)CCCN2C)cc1 (stereo unspecified) | -1.05 | 
61 | O=C(Nc1cccc(-c2cscn2)c1)C1CCN(Cc2ccsc2)CC1 | -10.5 | 
62 | COC(=O)c1ccc2nc(-c3cccc(Br)c3)c(Cc3ccc(OC)cc3C)n2c1 | -8.37 | 
63 | Cc1nc(N2CCN(c3ccccn3)CC2)c2c(C)c(C(=O)Nc3ccc(F)c(Cl)c3)sc2n1 | 14.8 | 
64 | O=C(CC(CC(=O)c1ccccc1)c1ccco1)c1ccccc1 | 0.921 | 
65 | OC[C@@H]1CN(Cc2ccc3c(c2)OCO3)C[C@H](n2cnc3c(NCc4ccco4)ncnc32)O1 | 4.42 | 
66 | CCOC(=O)c1c(NC(=S)SC)sc(C(=O)N2CCc3ccccc3C2)c1C | -7.65 | 
